# Test results from PubChem BioAssay (NCI).
# Compounds without any hit were thinned out: in the full panel of roughly 83,000, 20% have a hit.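 96-well plates, one dose, 48 hours. Percent growth reported; active if below 10.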 A number with no mark means an inactive call. The source made the active and inactive calls.
# System: HOP-92 NSCLC
# Assay: NCI-60 one-dose screen, 48 h (100 = growth as untreated, 0 = no growth, -100 = all killed)
# Conditions: 10 µM unless noted
row,SMILES,growth
1,COc1ccc2nc(-c3ccc(Cl)cc3)cc(-c3nnc(SCC(=O)Nc4ccc(/C(C)=N\O)cc4)o3)c2c1,19.1%
2,C/C(=C\c1cnc(C)s1)[C@@H]1C[C@@H]2O[C@@H]2CCC[C@H](C)[C@H](O)[C@@H](C)C(=O)C(C)(C)[C@@H](O)CC(=O)O1,52.6%
3,O=C(/C(=C\c1c(-c2ccccc2)[nH]c2ccccc12)S(=O)(=O)c1ccccc1)c1ccccc1,-4.34% (active)
4,O=c1[nH]c(-c2cccc(F)c2)cc2cc(F)ccc12,70.7%
5,O=C1CS/C(=N/c2nnc(-c3ccc(O)cc3)s2)N1,111%
6,C[C@H](Oc1cc(-c2cnn(C3CCNCC3)c2)cnc1N)c1c(Cl)ccc(F)c1Cl,41.1%
7,COCCOCCOCc1n(Cc2ccc3ccccc3n2)c2ccccc2[n+]1Cc1ccc2ccccc2n1,-22.1% (active)
8,CCOC(=O)c1cnn(-c2nc(-c3ccc(F)cc3)c(C#N)c(N3CCOCC3)n2)c1N,98.7%
9,CC(=O)c1c(OCC#N)ccc2c(C)cc(=O)oc12,108%
10,CN(CCC#N)C(=O)Nc1ccccc1,114%
11,C#Cc1ccccc1NC(=O)c1sc2nc3c(cc2c1N)CCCCC3,93.2%
12,COCCOC(=O)COc1ccc(OC)cc1,98.3%
13,C#C[C@@]1(O)[C@@H](CO)O[C@@H](n2cnc3c(-c4ccccc4)ncnc32)[C@@H]1O,105%
14,COc1cc(NCC(=O)Nc2cc(Nc3ccc(C)cc3)ncn2)c(Cl)c(OC)c1Cl,78.7%
